# Laboratory results taken from PubChem BioAssay (NCATS).
# “And” between values parts separate entries of the source, which are not always exact repeats. Equal entries are not always repeated. Inconclusive results are not listed. Where a call stands in place of a potency, no number is given. The source made the active and inactive calls. Calls come from the whole dose curve; as a rule, active = well fitted curve in the direction sought with a large enough effect; inconclusive = small, poorly fitted or top-dose-only effect, or another doubt; inactive = no such curve, though single readings can be large; an effect the other way counts as inactive or inconclusive.
# Legend:
# [1] = qHTS to identify inhibitors of the type 1 interferon - major histocompatibility complex class I in skeletal muscle: primary screen against the NCATS Pharmaceutical Collection (AID 1347407); details: human skeletal muscle cells, IFN-b-induced MHC-I HiBiT luminescence, 24 h; series mostly up to 45.9 µM;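 note: luminescence of HiBiT knocked into endogenous HLA-B as interferon-induced MHC class I level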
# Outline: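 Compounds […] were added to CRISPR-engineered HLA-B-HiBiT C25cl48 human myoblasts with 4.0 ng/ml IFN-beta. After 24 hrs at 37 C, cells were lysed and HiBiT luminescence measured.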
# [2] = Confirmatory screen NINDS Rhodamine qHTS for Zika virus inhibitors (AID 1347161); details: purified enzyme assay, Rhodamine110 substrate fluorescence, 15 min; series mostly up to 114 µM; note: nearly all actives have a fitted effect of over 60% in size; note: potency is the fitted concentration of half-maximal effect;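 for activity change, negative = inhibition: purified Zika NS2B-NS3 protease with linked NS2B cofactor domain and Rhodamine110 peptide substrate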
# Outline: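 Rhodamine110-peptide cleavage (1.5 µM substrate) by 25 nM linked NS2B-NS3 enzyme at pH 8.0 (Tris, Tween 20), after 15 min RT preincubation with compounds; 15-min fluorescence change normalized to controls and Hill-fitted.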
# [3] = tested on: Zika virus NS2B-NS3 protease (linked); test: 384 well plate NINDS AMC confirmatory qHTS for Zika virus inhibitors (AID 1347163); details: Recombinant NS2B-NS3 protease, Ac-VKTGKR-AMC fluorescence; series mostly up to 1 mM; note: nearly all actives have a fitted effect of over 50% in size; note: potency is the fitted concentration of half-maximal effect;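 for activity change, negative = inhibition: linked protease at 5 30 or 60 nM final depending on run; fluorescence of AMC released from Ac-VKTGKR-AMC peptide cleaved by the protease; top concentration of the series differs between compounds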
# Outline: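 Linked protease 5/30/60 nM final; cpds up to 1 mM final, ~15 min preinc. Substrate Ac-VKTGKR-AMC 30 microM final. RT, dark, 25 min; FI ex 355/em 460; normalized to no-enzyme/no-inhibitor ctrls.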
# [4] = Tertiary RLuc qRT-PCR qHTS assay for Zika virus inhibitors (AID 1347169); details: infected Vero cells, reporter luminescence, 48-72 h; series mostly up to 45.9 µM; note: nearly all actives have a fitted effect of over 55% in size; note: potency is the fitted concentration of half-maximal effect; for activity change, negative = inhibition: top concentration of the series differs between compounds
# Outline: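 Orthogonal cell-based readout: luminescence measured 1-1.5 hrs after adding live-cell Renilla substrate to Vero cells that had been infected with ZIKV-RLuc (MOI 1-2) post-compound, incubated 48-72 hrs at 37 degrees C.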
# [5] = Vero cells viability qHTS for Zika virus inhibitors (AID 1347167); details: cytotoxicity counter-screen (Zika); series mostly up to 45.9 µM
# Outline: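 Counter-screen for cytotoxicity of hits from NS2B-NS3 protease qHTS. Overnight-attached cells (2.5 x 10^5 cells/mL, DMEM/4% FBS) were dosed in titration, incubated 24 to 48 hours, then assayed by CellTiter Glo.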
# [6] = HepG2 cells viability qHTS for Zika virus inhibitors (AID 1347168); details: Zika counter-screen; series mostly up to 45.9 µM; note: potency is the fitted concentration of half-maximal effect
# Text: Avindra Nath, Ph.D., National Institute of Neurological Disorders and Stroke (NINDS), Bethesda, MD
# Radhakrishnan Padmanabhan, Ph.D., Georgetown University (GU), Washington D.C.
# Zika Virus causes congenital defects, including microcephaly and is associated with Guillain-Barre syndrome, eningoencephalitis and myelitis in infected adult. […] Using a target-based approach, we hope to establish a screening paradigm to uncover novel, cell-active NS2B-NS3 protease (Zika Virus) specific inhibitors from NCATS' collection of small molecules using qHTS.
# Four assay panel was created to identify potential Zika Virus inhibitors. Namely, (1) GU unlinked NS2B-NS3 AMC tagged protease qHTS, (2) GU unlinked NS2B-NS3 Rhodamine tagged protease qHTS, (3) NINDS linked NS2B-NS3 AMC tagged protease qHTS, (4) NINDS linked NS2B-NS3 Rhodamine tagged protease qHTS. Identified inhibitors were screened against the Vero and HepG2 cell viability assays using CellTiter Glo to exclude cytotoxic compounds.
# Early Translation Branch (ETB)
# National Center for Advancing Translational Sciences (NCATS), Rockville, MD
# National Institute of Health (NIH), Bethesda, Maryland
# Vero and HepG2 Cell Viability Assay:
# Vero and HepG2 cell cytotoxicity were determined using a luminescent readout with CellTiter Glo reagent (Promega, Madison, WI), which is based on measuring the ATP content within cells. Briefly, 4 microL of Vero or HepG2 cells at 2.5 x 10^5 cells/mL in DMEM containing 4% FBS were dispensed into 1536-well solid bottom tissue treated white plate using a Multidrop Combi dispenser (Thermo Scientific). Plates were incubated at 37 degrees C, 95% humidity, and 5% CO2 overnight to allow for cell attachment. Compounds were dissolved in DMSO at different concentrations and transferred via pintool (Wako Automation), for a final concentration of 0.029 µM - 57 microM. Plates were again incubated for 24 to 48 hours, followed by a 2 microL addition of CellTiter Glo. Finally, plates were incubated for 30 minutes at 37 degrees C and 5% CO2 before being read on a ViewLux (Perkin Elmer) for luminescence.
# [7] = target: Lysine-specific demethylase 5B (Homo sapiens) (UniProt Q9UGL1); test: Optimization screen for KDM5B Histone Demethylases FDH coupled qHTS against the LOPAC library (AID 1347166); details: KDM5B demethylation, FDH-coupled NADH fluorescence (FDH is formaldehyde dehydrogenase); series mostly up to 57.5 µM
# Lysine-specific demethylase 5B (Homo sapiens), sequence (Q9UGL1 whole entry, looked up): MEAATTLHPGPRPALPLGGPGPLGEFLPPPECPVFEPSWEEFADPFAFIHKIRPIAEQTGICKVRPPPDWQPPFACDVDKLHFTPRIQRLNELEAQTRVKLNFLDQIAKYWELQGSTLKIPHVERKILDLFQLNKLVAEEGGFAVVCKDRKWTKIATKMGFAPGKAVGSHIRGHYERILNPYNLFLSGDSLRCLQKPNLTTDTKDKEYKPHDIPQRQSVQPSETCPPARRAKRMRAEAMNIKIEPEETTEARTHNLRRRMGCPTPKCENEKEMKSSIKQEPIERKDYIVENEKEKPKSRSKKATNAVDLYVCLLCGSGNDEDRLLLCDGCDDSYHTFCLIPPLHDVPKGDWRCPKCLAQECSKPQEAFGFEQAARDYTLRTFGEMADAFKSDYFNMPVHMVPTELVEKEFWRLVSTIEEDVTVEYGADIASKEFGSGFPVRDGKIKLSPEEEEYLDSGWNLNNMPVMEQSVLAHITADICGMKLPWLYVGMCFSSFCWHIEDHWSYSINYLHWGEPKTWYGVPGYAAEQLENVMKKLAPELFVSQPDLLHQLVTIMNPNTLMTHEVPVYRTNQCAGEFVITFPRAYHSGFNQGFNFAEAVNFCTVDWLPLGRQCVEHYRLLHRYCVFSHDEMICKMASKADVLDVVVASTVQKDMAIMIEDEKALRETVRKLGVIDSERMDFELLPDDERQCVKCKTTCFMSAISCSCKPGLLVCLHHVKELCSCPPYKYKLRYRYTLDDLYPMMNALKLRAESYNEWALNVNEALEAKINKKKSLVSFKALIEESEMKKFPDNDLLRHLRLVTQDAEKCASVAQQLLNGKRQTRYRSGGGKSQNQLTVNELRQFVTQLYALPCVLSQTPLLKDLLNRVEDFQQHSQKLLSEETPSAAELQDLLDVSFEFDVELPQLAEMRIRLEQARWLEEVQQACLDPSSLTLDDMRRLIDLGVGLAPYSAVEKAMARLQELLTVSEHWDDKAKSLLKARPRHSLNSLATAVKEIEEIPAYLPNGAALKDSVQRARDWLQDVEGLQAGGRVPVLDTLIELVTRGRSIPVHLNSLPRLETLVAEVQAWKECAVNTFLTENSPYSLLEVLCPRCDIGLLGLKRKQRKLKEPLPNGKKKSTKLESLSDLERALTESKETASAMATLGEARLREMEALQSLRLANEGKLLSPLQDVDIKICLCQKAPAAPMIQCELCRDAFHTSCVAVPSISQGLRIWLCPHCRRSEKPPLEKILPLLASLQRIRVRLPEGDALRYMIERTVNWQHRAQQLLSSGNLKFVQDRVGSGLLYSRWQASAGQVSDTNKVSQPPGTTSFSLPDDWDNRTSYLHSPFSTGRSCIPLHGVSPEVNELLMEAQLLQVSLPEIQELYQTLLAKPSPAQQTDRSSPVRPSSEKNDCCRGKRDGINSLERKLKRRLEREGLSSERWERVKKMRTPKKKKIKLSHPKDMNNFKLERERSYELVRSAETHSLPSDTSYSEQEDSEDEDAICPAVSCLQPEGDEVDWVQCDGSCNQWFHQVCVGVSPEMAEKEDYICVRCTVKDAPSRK
# Outline: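 KDM5BDeltaAP (200nM final) preincubated 10 min with compound, then 12.5uM H3K4Me3, 25uM a-ketoglutarate, ascorbate, Fe(II), NAD+ and FDH added; 50mM HEPES pH 7.5, 0.01% Tween-20. NADH fluorescence (340/450 nm) change over 30 min, room temperature.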
# [8] = qHTS to identify inhibitors of the type 1 interferon - major histocompatibility complex class I in skeletal muscle: primary screen against the NCATS LOPAC collection (AID 1347405); details: iHSKM muscle cells, IFN-b-induced MHC-I HiBiT luminescence, 24 h; series mostly up to 45.9 µM;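 note: lytic HiBiT luminescence reporting HLA-B protein level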
# Outline: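 Cells: C25cl48 human myoblasts, HiBiT-tagged HLA-B*08:01, stimulated with IFN-beta 4.0 ng/ml. Compounds are titrated 1:4.3 over 7 points from 46 uM final and incubated 24 hrs; endogenous MHC class I is quantified by HiBiT lytic luminescence.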
# [9] = tested on: Zika virus NS2B-NS3 protease (linked construct); test: Primary screen NINDS Rhodamine qHTS for Zika virus inhibitors (AID 1347160); details: purified NS2B-NS3 protease, Rhodamine110 substrate fluorescence; series mostly up to 57.1 µM; note: nearly all actives have a fitted effect of over 55% in size
# Outline: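 Purified linked NS2B-NS3 protease (NS2B hydrophilic domain joined to NS3 protease by flexible linker), 25 nM in 10 mM Tris-HCl pH 8.0, 0.01% Tween 20. Compounds titrated, 15 min preincubation at room temperature; 1.5 microM Rhodamine110 substrate, FITC fluorescence change over 15 min.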
# [10] = tested on: Zika virus NS2B-NS3 protease (linked construct); test: 384 well plate NINDS Rhodamine confirmatory qHTS for Zika virus inhibitors (AID 1347164); details: rhodamine-110 peptide substrate fluorescence;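 note: fluorescence from protease cleavage of Ac-LKRR-rhodamine 110 substrate; potency is the fitted concentration of half-maximal effect; nearly all actives have a fitted effect of over 65% in size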
# Outline: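 Fluorescence at 485/538 nm was measured 25 minutes after adding 10 microM Ac-LKRR-Rd substrate, in the dark at room temperature. The protease (5, 30 or 60 nM final) had been preincubated ~15 minutes with compound; aprotinin as control.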
smiles,measurement,setting,value
CCCCNC(=O)NS(=O)(=O)c1ccc(N)cc1,Potency,[1],inactive
CC(C)=CCOc1ccc(/C=C/C(=O)c2ccc(OCC=C(C)C)cc2OCC(=O)O)cc1,Potency,[2],6.31 µM (active)
same,Potency,[3],39.8 µM (active)
same,"activity change, negative = inhibition",[4],84.9% [at 5.25 µM] (inactive)
same,Potency,[1],inactive
O=c1[nH]c(=O)n([C@H]2C[C@H](O)[C@@H](CO)O2)cc1F,Potency,[1],inactive
CNCCc1ccccn1,Potency,[1],inactive
C[C@H]1O[C@@H](O[C@H]2CC[C@@]3(C)[C@H](CC[C@@H]4[C@@H]3C[C@@H](O)[C@]3(C)[C@@H](C5=CC(=O)OC5)CC[C@]43O)C2)C[C@H](O)[C@@H]1O[C@H]1C[C@H](O)[C@H](O[C@H]2C[C@H](O)[C@H](O[C@@H]3O[C@H](CO)[C@@H](O)[C@H](O)[C@H]3O)[C@@H](C)O2)[C@@H](C)O1,outcome,[5],inactive
same,Potency,[6],inactive
same,Potency,[4],0.415 µM (active)
CC1(COc2ccc(CC3SC(=O)NC3=O)cc2)CCCCC1 (stereo not drawn),Potency,[2],3.11 µM (active)
same,outcome,[5],inactive
same,Potency,[6],inactive
same,Potency,[1],inactive
CCOC(=O)[C@H](CCc1ccccc1)N[C@@H](C)C(=O)N1[C@H](C(=O)O)C[C@H]2CCCC[C@@H]21,outcome,[7],inactive
same,outcome,[8],inactive
O=C1C(O)=C(O)C(=O)C(O)=C1O,Potency,[1],inactive
CN=C(N)NCCC[C@H](N)C(=O)O,outcome,[7],inactive
same,outcome,[8],inactive
CCc1nn(CCCN2CCN(c3cccc(Cl)c3)CC2)c(=O)n1CCOc1ccccc1,Potency,[1],inactive
FC(F)(F)C(F)(F)C(F)(F)C(F)(F)C(F)(F)C(F)(F)C(F)(F)C(F)(F)Br,Potency,[1],inactive
O=C(O)CCC(=O)Nc1ccc(S(=O)(=O)Nc2nccs2)cc1,Potency,[1],inactive
c1ccc(CC2=NCCN2)cc1,Potency,[1],inactive
O=C1[C@H](CC[C@H](O)c2ccc(F)cc2)[C@@H](c2ccc(O)cc2)N1c1ccc(F)cc1,outcome,[9],inactive
same,Potency,[1],inactive
CCOC(=O)[C@H](CCc1ccccc1)N[C@@H](C)C(=O)N1[C@H](C(=O)O)C[C@@H]2CCC[C@@H]21,Potency,[1],inactive
CC[C@]12CCCN3CCc4c(n(c5ccccc45)C(=O)C1)[C@@H]32,outcome,[9],inactive
same,Potency,[1],inactive
C=C[C@H]1CN2CC[C@H]1C[C@H]2[C@H](O)c1ccnc2ccc(OC)cc12,Potency,[2],inactive
same,Potency,[4],inactive
CCC(CC)(CC(=O)Nc1cccc(/C=C/c2nc(C3CCC3)cs2)c1)C(=O)O,Potency,[2],22.1 µM (active)
same,Potency,[3],inactive
same,outcome,[5],inactive
same,Potency,[6],inactive
same,Potency,[4],inactive
same,Potency,[1],inactive
O=C(O)C(Cc1cc(I)c(O)c(I)c1)c1ccccc1 (stereo not drawn),Potency,[2],50.1 µM (active)
same,Potency,[10],112 µM (active)
same,"activity change, negative = inhibition",[4],-2.94% [at 1.74 µM] (inactive)
same,Potency,[1],inactive
C/C=C/c1ccc(O)c(OC)c1,Potency,[1],inactive
COc1ccc2c(c1)c1c3n2CCN(C)C3=NCC1,Potency,[1],inactive
NC(=O)c1ccccc1O,Potency,[1],inactive
CCc1oc2ccccc2c1C(=O)c1cc(Br)c(O)c(Br)c1,Potency,[2],1.75 µM (active)
same,Potency,[3],79.4 µM (active)
same,Potency,[10],28.2 µM (active)
same,outcome,[5],inactive
NC(N)=NCc1cccc(I)c1,outcome,[7],inactive
same,outcome,[8],inactive
Oc1ccccc1C=NCc1ccccc1,Potency,[1],inactive
CCCCCCCCCCCCCCCC(=O)O,Potency,[1],inactive
C=C1c2cccc(O)c2C(O)=C2C(=O)[C@]3(O)C(O)=C(C(N)=O)C(=O)[C@@H](N(C)C)[C@@H]3[C@@H](O)[C@H]12,Potency,[3],8.91 µM (active) and 316 µM (active)
same,Potency,[10],251 µM (active)
same,outcome,[5],inactive
same,Potency,[6],inactive
same,Potency,[4],inactive
COc1ccc(C(=O)c2ccccc2O)c(O)c1,Potency,[1],inactive
O=C1OC2(c3ccccc31)c1cc(Br)c(O)c(Br)c1Oc1c2cc(Br)c(O)c1Br,Potency,[1],inactive
O[C@@H](c1cc(C(F)(F)F)nc2c(C(F)(F)F)cccc12)[C@H]1CCCCN1,outcome,[5],inactive
same,Potency,[6],20.8 µM (active)
same,Potency,[4],9.3 µM (active)
CO[C@]12C[C@@H](COC(=O)c3cncc(Br)c3)CN(C)[C@@H]1Cc1cn(C)c3cccc2c13,Potency,[1],inactive
Oc1c(Cl)cc(Cl)c(Cl)c1Cc1c(O)c(Cl)cc(Cl)c1Cl,Potency,[2],3.55 µM (active)
same,Potency,[3],35.5 µM (active)
same,Potency,[10],14.1 µM (active)
CCOCCn1c(N2CCCN(C)CC2)nc2ccccc21,Potency,[1],inactive
Cc1cc(-c2ccccc2)nnc1NCCN1CCOCC1,Potency,[1],inactive
CC(C)(C)NC[C@H](O)COc1nsnc1N1CCOCC1,outcome,[7],inactive
same,outcome,[8],inactive
N=C(N)N1CCc2ccccc2C1,"activity change, negative = inhibition",[1],-4.74% [at 3.83 µM] (inactive)
O=C(CCCN1CC=C(n2c(=O)[nH]c3ccccc32)CC1)c1ccc(F)cc1,outcome,[9],inactive
same,Potency,[1],inactive
O=C(O)C1(C(=O)O)CCC1.[NH2-].[NH2-].[Pt+2],Potency,[1],inactive
